Test [1] has as its target Glutathione peroxidase 1 (Homo sapiens) (UniProt P07203). The experiment in a line: Primary qHTS Assay for Inhibitors of Recombinant Selenoprotein Glutathione Peroxidase 1 (GPX1) (AID 1845191). Also: nearly all actives have a fitted effect of over 65% in size. Also: potency is read from the fitted curve at half-maximal effect. Particulars: recombinant GPX1, GR-coupled NADPH fluorescence, 15 min; series mostly up to 48.8 µM. In short, it runs like this:
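NADPH consumption tracked by fluorescence at 340/450 nm between t=0 and t=15 min, room temperature. Final mix: 10 nM GPX1, 100 nM glutathione reductase, 1 mM GSH, 0.5 mM NADPH, 0.5 mM cumene hydroperoxide, 0.01% BSA; 30 min compound–enzyme preincubation.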
For orientation: qHTS replaces the single test concentration by a dilution series.

Test [2] concerns the target Phospholipid hydroperoxide glutathione peroxidase GPX4 (Homo sapiens) (UniProt P36969). The experiment in a line: Primary qHTS Assay for Inhibitors of Recombinant Selenoprotein Glutathione Peroxidase 4 (GPX4) (AID 1845192). Also: nearly all actives have a fitted effect of over 65% in size. Also: potency is read from the fitted curve at half-maximal effect. The following applies: recombinant GPX4, GR-coupled NADPH fluorescence, 15 min; series mostly up to 50 µM. The method, boiled down:
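NADPH consumption followed by fluorescence at 340/450 nm, t=0 and after 15 min at room temperature. Reaction started with cumene hydroperoxide (0.5 mM final) after 30 min compound–GPX4 preincubation; final 200 nM GPX4, 100 nM GR, 1 mM GSH, 0.5 mM NADPH.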

The target in test [3] is Luciferin 4-monooxygenase (Photinus pyralis) (UniProt P08659). The experiment in a line: Primary firefly luciferase (FLuc) qHTS assay for identification of artifact compounds. (AID 1845220). Also: nearly all actives have a fitted effect of over 60% in size. The following applies: purified firefly luciferase, luminescence, 5 min; series mostly up to 54.1 µM. In short, it runs like this:
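FLuc 10 nM; luciferin 10 uM; ATP 10 uM; Tris-acetate pH 7.6, Mg-acetate 10 mM; 15 min RT preincubation; 5 min reaction; luminescence.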

Test [4] can be described thus: Primary fluorescence-based thiol-reactive (MSTI) qHTS assay for identification of artifact compounds. (AID 1845221).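 Also: thiol-reactive compounds lower the probe fluorescence signal; nearly all actives have a fitted effect of over 65% in size.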 Particulars: MSTI thiol-reactivity probe, 1 h; series mostly up to 53.8 µM. In short, it runs like this:
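MSTI probe at 4 uM final in 2% DMSO/PBS pH 7.4; compounds, 1 h at room temperature in dark. Fluorescence Ex/Em 525/598 nm, normalised to Acetyl-MSTI and MSTI, fitted to 4-parameter Hill.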

For test [5], the system named is Nanoluciferase (engineered Oplophorus gracilirostris luciferase). The experiment in a line: Primary Nanoluciferase (NLuc) qHTS assay for identification of artifact compounds. (AID 1845222).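 Also: NLuc secreted into diluted conditioned medium of S16 cells.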 Particulars: NLuc-conditioned medium, Nano-Glo luminescence, 5 min; series mostly up to 54.1 µM. In short, it runs like this: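 NLuc from S16 cell medium (1:55) plus test compounds, 15 min, room temperature. Luminescence after Nano-Glo (1:100) addition, 5 min.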

A short description of test [6]: Primary redox qHTS assay for identification of artifact compounds. (AID 1845223). The following applies: Amplex Red/HRP redox cycling with DTT, fluorescence; series mostly up to 53.8 µM. In short, it runs like this:
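Redox-cycling detection via DTT (250 uM final) oxidation coupled to Amplex Red (25 uM)/HRP (250 mU/mL) in HBSS. 15 min preincubation plus 30 min after DTT, room temperature. Ex/Em 525/598 nm; 4-parameter Hill fit against DMSO and 10 uM DA3003.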

Results filed as inconclusive are left out. Active and inactive are the calls of the source. Calls follow the shape of the dose curve; as a rule, active = well fitted curve in the direction sought with a large enough effect; inconclusive = small, poorly fitted or top-dose-only effect, or another doubt; inactive = no such curve, though single readings can be large; an effect the other way counts as inactive or inconclusive.

The values that follow come from PubChem BioAssay (NCATS).

Chain of Phospholipid hydroperoxide glutathione peroxidase GPX4 (Homo sapiens) (P36969 whole entry, looked up): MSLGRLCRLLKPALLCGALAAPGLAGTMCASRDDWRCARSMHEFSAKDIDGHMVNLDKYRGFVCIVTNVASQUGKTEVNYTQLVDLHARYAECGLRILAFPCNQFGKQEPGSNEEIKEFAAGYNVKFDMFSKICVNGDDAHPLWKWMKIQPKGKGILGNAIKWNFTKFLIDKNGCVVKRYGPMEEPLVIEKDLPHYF
Chain of Glutathione peroxidase 1 (Homo sapiens) (P07203 whole entry, looked up): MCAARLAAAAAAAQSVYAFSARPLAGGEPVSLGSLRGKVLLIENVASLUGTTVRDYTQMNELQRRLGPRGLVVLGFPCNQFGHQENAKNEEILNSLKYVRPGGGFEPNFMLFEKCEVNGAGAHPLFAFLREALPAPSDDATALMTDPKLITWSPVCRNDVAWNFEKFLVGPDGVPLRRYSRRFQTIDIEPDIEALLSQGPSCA

Take `CC1=C(/C=C/C(C)=C/C=C/C(C)=C/C=C/C=C(C)/C=C/C=C(C)/C=C/C2=C(C)C[C@@H](O)CC2(C)C)C(C)(C)C[C@H](O)C1`: the Potency result in test [1] and in test [2] was “inactive” in each case.
In the case of `Cc1ccc(S(=O)(=O)O)cc1C`, the Potency entry in test [1] and in test [2] was “inactive” in each case.
Consider `C[S+](C)CCC(N)C(=O)O` (centres undefined), for which the Potency entry in test [1] and in test [2] was “inactive” throughout.
Turning to `C[C@H](NCCc1ccc(O)cc1)[C@H](O)c1ccc(O)cc1`, the Potency result in test [1] and in test [2] was “inactive” each time.
Regarding `O=[N+]([O-])O[C@@H]1CO[C@H]2[C@@H]1OC[C@@H]2O`, the Potency entry in test [1] and in test [2] was “inactive” throughout.
For the molecule `CC(C)[C@H](N)C(=O)OCC(CO)OCn1cnc2c(=O)[nH]c(N)nc21` (some centres undefined), the Potency result in test [1] and in test [2] was “inactive” in each case.
`COc1ccc(/C=C/C(=O)OCCC(C)C)cc1`: the Potency result in test [1] and in test [2] was “inactive” in each case.
For the molecule `CCCCCCCCCCCCCC(=O)OCC(COP(=O)([O-])OCC[N+](C)(C)C)OC(=O)CCCCCCCCCCCCC` (centres undefined), the Potency result in test [1] and in test [2] was “inactive” throughout.
Regarding `N=C(N)c1ccc(/C=C/c2ccc(C(=N)N)cc2O)cc1`, the Potency entry in test [1] and in test [2] was “inactive” throughout.
Turning to `OC[C@@H](O)C(O)[C@H](O)CO`, the Potency result in test [1] and in test [2] was “inactive” in each case.
With `CCCCC(CC)CCC(CC(C)C)OS(=O)(=O)O` (centres undefined), in test [1], the Potency entry is “inactive”. For the same molecule, the Potency in test [2] is 10 µM (active).
Consider `O=[N+]([O-])c1c(Cl)cccc1-c1c[nH]cc1Cl`, for which the Potency result in test [1] and in test [2] was “inactive” throughout.
On to `COc1cc2c(cc1OC)[C@@H](Cc1cc(OC)c(OC)c(OC)c1)[N+](C)(CCCOC(=O)CC/C=C/CCC(=O)OCCC[N+]1(C)CCc3cc(OC)c(OC)cc3[C@H]1Cc1cc(OC)c(OC)c(OC)c1)CC2` (some centres undefined), for which the Potency result in test [1] and in test [2] was “inactive” in each case.
Turning to `C(=C\c1ccncc1)/c1ccccc1`, the Potency result in test [1] and in test [2] was “inactive” each time.
Regarding `CC(/C=C/C=C(\C)C(=O)O[C@@H]1O[C@H](CO[C@@H]2O[C@H](CO)[C@@H](O)[C@H](O)[C@H]2O)[C@@H](O)[C@H](O)[C@H]1O)=C\C=C\C=C(C)\C=C\C=C(/C)C(=O)O[C@@H]1O[C@H](CO[C@@H]2O[C@H](CO)[C@@H](O)[C@H](O)[C@H]2O)[C@@H](O)[C@H](O)[C@H]1O`, the Potency entry in test [1] and in test [2] was “inactive” in each case.
With `CCOC(=O)[C@@H](N)CS`, in test [2], the Potency is 14.1 µM (active).
Turning to `CC(O)[C@H]1CC[C@H]2[C@@H]3CC[C@@H]4C[C@@H](O)CC[C@]4(C)[C@H]3CC[C@]12C` (some centres undefined), the Potency result in test [1] and in test [2] was “inactive” throughout.
Consider `CCCCC[C@H](O)/C=C/[C@@H]1[C@H]2C/C(=C/CCCC(=O)O)O[C@H]2C[C@H]1O`, for which the Potency result in test [1] and in test [2] was “inactive” throughout.
On to `CO/N=C(\C(=O)N[C@@H]1C(=O)N2C(C(=O)O)=C(C[N+]3(C)CCCC3)CS[C@H]12)c1csc(N)n1`, for which the Potency in test [1] was 11.4 µM (active); in test [2] it was 17.8 µM (active).
On the same counts, the results for `CNC(=O)OCc1cccc(COC(=O)NC)n1` are “inactive” and “inactive”.
Take `Cc1cc(-c2ccc(N=Nc3ccc4c(S(=O)(=O)O)cc(S(=O)(=O)O)c(N)c4c3O)c(C)c2)ccc1N=Nc1ccc2c(S(=O)(=O)O)cc(S(=O)(=O)O)c(N)c2c1O`: the Potency entry in test [1] and in test [2] was “inactive” throughout.
Consider `CC[C@H]1OC(=O)C[C@@H](O)[C@H](C)[C@@H](O[C@@H]2O[C@H](C)[C@@H](O[C@H]3C[C@@](C)(O)[C@@H](O)[C@H](C)O3)[C@H](N(C)C)[C@H]2O)[C@@H](CC=O)C[C@@H](C)C(=O)/C=C/C(C)=C/[C@@H]1CO[C@@H]1O[C@H](C)[C@@H](O)[C@@H](OC)[C@H]1OC`, for which the Potency result in test [2] was “inactive”.
Take `O=P(O)(O)CP(=O)(O)O`: the Potency entry in test [1] and in test [2] was “inactive” throughout.
Regarding `CO[C@H]1O[C@@H]2O[C@@]3(C)CC[C@H]4[C@H](C)CC[C@@H]([C@H]1C)[C@@]24OO3`, the Potency entry in test [1] and in test [2] was “inactive” in each case.
Regarding `COc1ccc(C[C@H](C)NC[C@@H](O)c2ccc(O)c(NC=O)c2)cc1`, the Potency result in test [1] and in test [2] was “inactive” throughout. Besides, the molecule was classed as inactive in test [3], in test [4], in test [5] and in test [6].
For the molecule `C=C1CC[C@H](O)CC1=C/C=C1\CCC[C@]2(C)[C@@H]([C@H](C)CCCC(C)(C)O)CC[C@@H]12`, in test [1], the Potency result is “inactive”. Moreover, in test [2], the Potency is 14.1 µM (active).
As for `OC[C@H]1O[C@@](CO)(O[C@H]2O[C@H](CO)[C@@H](O)[C@H](O)[C@H]2O)[C@@H](O)[C@@H]1O`, the Potency entry in test [1] and in test [2] was “inactive” throughout.
As for `O=C(O)Cc1cc(I)c(Oc2ccc(O)c(I)c2)c(I)c1`, the Potency entry in test [1] and in test [2] was “inactive” throughout. Further, the result in test [3] and in test [4] was inactive.
In the case of `COc1ccc(-c2noc(CC(=O)O)c2-c2ccc(OC)cc2)cc1`, the Potency entry in test [1] and in test [2] was “inactive” throughout.
Turning to `OCc1ccccc1`, the Potency result in test [1] and in test [2] was “inactive” each time.
With `OCCCNc1ccccc1`, the Potency entry in test [1] and in test [2] was “inactive” in each case.
With `FCOC(C(F)(F)F)C(F)(F)F`, the Potency result in test [1] and in test [2] was “inactive” each time.
Take `O=P(O)(O)OP(=O)(O)O`: the Potency result in test [1] and in test [2] was “inactive” throughout.
On to `O=C1c2ccccc2C(=O)c2c1ccc(O)c2O`, for which the Potency entry in test [1] and in test [2] was “inactive” each time.
Consider `FC(F)(F)C(F)(F)C(F)(F)C(F)(F)C(F)(F)F`, for which the Potency result in test [1] and in test [2] was “inactive” each time.
`C/C(=C\C(=O)OCCCCCCCCC(=O)O)C[C@@H]1OC[C@H](C[C@@H]2O[C@H]2[C@@H](C)[C@H](C)O)[C@@H](O)[C@H]1O`: the Potency entry in test [1] and in test [2] was “inactive” throughout. The call in test [3], in test [4] and in test [5] was inactive.
Consider `N#Cc1ccc2c(c1)N(CCCN1CCC(O)CC1)c1ccccc1S2`, for which the Potency entry in test [1] and in test [2] was “inactive” each time.
For the molecule `NC(=S)NS(=O)(=O)c1ccc(N)cc1`, the Potency result in test [1] and in test [2] was “inactive” each time.
As for `S=C1SCN(Cc2ccccc2)CN1Cc1ccccc1`, the Potency in test [2] is 15.8 µM (active).
Turning to `CO[C@@H]1[C@H](OC(=O)/C=C/C=C/C=C/C=C/C(=O)O)CC[C@]2(CO2)[C@H]1[C@@]1(C)O[C@@H]1CC=C(C)C`, the Potency entry in test [1] is “inactive”. The Potency in test [2] is 14.1 µM (active).
For the molecule `C=CC1=C(C(=O)O)N2C(=O)[C@@H](NC(=O)/C(=N\O)c3csc(N)n3)[C@H]2SC1` (stereo in doubt), in test [1], the Potency was 11.4 µM (active). Also, the Potency result in test [2] is “inactive”.
As to `NC[C@H]1O[C@H](O[C@H]2[C@H](O)[C@@H](O[C@H]3O[C@H](CO)[C@@H](O)[C@H](N)[C@H]3O)[C@H](N)C[C@@H]2N)[C@H](O)[C@@H](O)[C@@H]1O`, the outcome in test [1] is “inactive [at 4.49 µM]”; in test [2] it was “inactive [at 4.52 µM]”.
Take `Cc1cc(-c2ccc(N=Nc3c(S(=O)(=O)O)cc4cc(S(=O)(=O)O)cc(N)c4c3O)c(C)c2)ccc1N=Nc1c(S(=O)(=O)O)cc2cc(S(=O)(=O)O)cc(N)c2c1O`: the Potency result in test [1] and in test [2] was “inactive” each time.
For the molecule `C[Se]CC[C@H](N)C(=O)O`, the Potency result in test [1] and in test [2] was “inactive” in each case.
As to `C[C@@H]1C[C@H]2[C@@H]3C[C@H](F)C4=CC(=O)C=C[C@]4(C)[C@@]3(Cl)[C@@H](O)C[C@]2(C)[C@H]1C(=O)COC(=O)C(C)(C)C`, the Potency entry in test [1] and in test [2] was “inactive” throughout.
`CCOC(=O)c1c[nH]c2cc(OCC(C)C)c(OCC(C)C)cc2c1=O`: the Potency result in test [1] and in test [2] was “inactive” in each case.
For the molecule `CCN(CC)CCOCCOC(=O)C(CC)(CC)c1ccccc1`, the Potency entry in test [1] and in test [2] was “inactive” each time. In addition, the molecule was classed as inactive in test [3], in test [4], in test [5] and in test [6].
